Laboratory results: the supplement of paper PMC10981050
“And” between values parts separate entries of the source, which are not always exact repeats. Identical values can stand only once. Counter-ions that a name gives are not always drawn.

What was measured:
Test in all cases: cell viability relative to vehicle control; higher = less cytotoxic
Settings in all cases: 10 µM
K562 = test system: K562
Summary of the method: (§1)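 CRISPR-edited SRSF2 P95 mutant and isogenic wild-type clones of four leukaemia lines were screened against Selleck bioactive, kinase and epigenetic probe libraries, with identity-inconsistent compounds removed. Compounds were acoustically dispensed into 384-well plates at a single 10 µM dose, with 2000 cells in 50 µL medium per well. After 48 h, supernatant was removed and CellTiter-Glo luminescence was read. Viability was expressed as percent of the on-plate DMSO vehicle control, analysed in Genedata Screener.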

MARIMO = test system: MARIMO
Summary of the method: as §1

MOLM14 = test system: MOLM14
Summary of the method: as §1

OCI-AML2 = test system: OCI-AML2
Summary of the method: as §1

Compound	cell viability (K562; SRSF2 genotype: SRSF2 P95H/wt)	cell viability (K562; SRSF2 genotype: SRSF2 wt/wt)	cell viability (MARIMO; SRSF2 genotype: SRSF2 P95H/wt)	cell viability (MARIMO; SRSF2 genotype: SRSF2 wt/wt)	cell viability (MOLM14; SRSF2 genotype: SRSF2 P95H/wt)	cell viability (MOLM14; SRSF2 genotype: SRSF2 wt/wt)	cell viability (OCI-AML2; SRSF2 genotype: P95H/wt)	cell viability (OCI-AML2; SRSF2 genotype: wt/wt)
CN1CCN(Cc2ccc(NC(=O)Nc3ccc(Oc4ccnc(N)n4)cc3)cc2C(F)(F)F)CC1	31.7% and 37.7%	22.2%	6.8%	2.68%	1.79%	0.67%	1.64%	10.3%
FC(F)c1nc2ccccc2n1-c1nc(N2CCOCC2)nc(N2CCOCC2)n1	71.3% and 77.2%	70%	49.4%	43.4%	32%	32.9%	13.8%	27.2%
O=C1Cc2c([nH]c3ccc(Br)cc23)-c2ncccc2N1 [1-Azakenpaullone]	109% and 116%	104%	122%	127%	128%	122%	153%	148%
CNC1CCC(N(Cc2cccc(-c3ccncc3)c2)C(=O)c2sc3ccccc3c2Cl)CC1 (stereo not drawn) [Smoothened Agonist (SAG) HCl]	18.8% and 30.6%	29.8%	53.8%	51.4%	36.6%	48.6%	3.18%	26.1%
O=C(Cn1cnnn1)N[C@@H]1C(=O)N2C(C(=O)O)=C(CSc3nncs3)CS[C@H]12 [Ceftezole sodium]	108% and 99.1%	120%	101%	105%	109%	110%	123%	118%
O=c1ccn([C@@H]2O[C@H](CO)[C@@H](O)[C@H]2O)c(=O)[nH]1 [Uridine]	105% and 90%	94.1%	81.2%	92.2%	82.8%	90%	78.3%	92.8%
Nc1ccn([C@@H]2CS[C@H](CO)O2)c(=O)n1 [Lamivudine (Epivir)]	100% and 99.5%	102%	105%	104%	99.8%	105%	106%	114%
C/C=C(/C)C(=O)O[C@@H]1[C@H](OC(C)=O)c2c(ccc3ccc(=O)oc23)OC1(C)C [Praeruptorin A]	96.7% and 95.2%	100%	89.8%	101%	89%	94.8%	97.4%	104%
O=C1c2ccccc2C(=O)C1c1ccccc1 [Phenindione (Rectadione)]	103% and 98.4%	105%	105%	104%	107%	106%	101%	113%
COc1cc(Cc2cnc(N)nc2N)cc(OC)c1OC [Trimethoprim]	102% and 101%	94.4%	103%	104%	102%	104%	101%	101%
C[C@H]1C[C@H]2[C@@H]3CCC4=CC(=O)C=C[C@]4(C)[C@H]3C(=O)C[C@]2(C)[C@@]1(O)C(=O)CO [Betapar (Meprednisone)]	98.4% and 97.3%	93%	101%	106%	105%	105%	89%	104%
O=C(/C=C/c1cncc(F)c1)c1c(-c2ccccc2)c2cc(Cl)ccc2[nH]c1=O	6.82% and 5.38%	2.2%	3.3%	0.38%	0.08%	0.04%	0.13%	0.16%
CC#CCn1c(N2CCC[C@@H](N)C2)nc2c1c(=O)n(Cc1nc(C)c3ccccc3n1)c(=O)n2C [Linagliptin (BI-1356)]	99% and 103%	103%	98%	97%	101%	106%	110%	93.6%
C=C[C@@H]1CNC(=S)O1 [Epigoitrin]	103% and 97.6%	101%	91.3%	93.1%	101%	99.2%	103%	104%
O=C(NCCCNc1nc(Nc2cccc(CN3CCOCC3)c2)ncc1C1CC1)C1CCC1	74.5% and 95.7%	84.8%	69.5%	74.1%	8.31%	6.65%	17.8%	21.4%
CC(NC(=O)c1ccccc1/N=C/c1c(O)ccc2ccccc12)c1ccccc1 (stereo not drawn) [Sirtinol]	93% and 101%	103%	102%	98.7%	94.7%	101%	103%	102%
CCCC(CCC)C(N)=O [Valpromide]	96.1% and 94.6%	100%	99.5%	101%	102%	99.5%	95%	107%
CCOCc1nc2c(N)nc3ccccc3c2n1CC(C)(C)O [Resiquimod]	94.5% and 96%	92.3%	86%	87.6%	97.1%	96.1%	95.8%	98.8%
CC(C)C[C@H](NC(=O)[C@H]1O[C@@H]1C(=O)O)C(=O)NCCCCN=C(N)N	106% and 111%	114%	99.6%	104%	101%	104%	108%	115%
CC1(C)[C@@H](OC(=O)CCC(=O)O)CC[C@]2(C)[C@H]3C(=O)C=C4[C@@H]5C[C@@](C)(C(=O)O)CC[C@]5(C)CC[C@@]4(C)[C@]3(C)CC[C@@H]12 [Carbenoxolone disodiuM]	95.9% and 92.2%	88%	96.2%	99%	91.8%	96.7%	89.3%	103%
Cc1ccc(NC(=O)c2cccc(C(C)(C)C#N)c2)cc1Nc1ccc2ncn(C)c(=O)c2c1	12.9% and 33%	25.2%	44%	40.9%	44.9%	35.3%	42.7%	41.7%

Compound	cell viability (K562; SRSF2 genotype: SRSF2 P95H/wt)	cell viability (K562; SRSF2 genotype: SRSF2 wt/wt)	cell viability (MARIMO; SRSF2 genotype: SRSF2 P95H/wt)	cell viability (MARIMO; SRSF2 genotype: SRSF2 wt/wt)	cell viability (MOLM14; SRSF2 genotype: SRSF2 P95H/wt)	cell viability (MOLM14; SRSF2 genotype: SRSF2 wt/wt)	cell viability (OCI-AML2; SRSF2 genotype: P95H/wt)	cell viability (OCI-AML2; SRSF2 genotype: wt/wt)
Cc1cccc(N(C)C(=S)Oc2ccc3ccccc3c2)c1 [Tolnaftate]	99.7% and 106%	91.9%	89.3%	109%	96.9%	101%	106%	109%
CC(C)(C)n1nc(-c2ccc(Cl)cc2)c2c(N)ncnc21	56.2% and 78.5%	63.3%	84.6%	104%	66%	67.3%	80%	78.3%
Oc1ccc2ccccc2c1SSc1c(O)ccc2ccccc12	62.1% and 81.6%	83.9%	32.7%	29.7%	18.9%	29.6%	31.8%	31.2%
Cc1cnc(NC(=O)Nc2cc(Br)c(C)cc2OC[C@@H]2CNCCO2)cn1	8.35% and 7.58%	8.76%	20.6%	8.01%	10.8%	6.96%	12.8%	12.1%
Cc1cccc(-c2[nH]c(C(C)(C)C)nc2-c2ccc3c(c2)OCO3)n1	63.9% and 60.2%	47.6%	61.4%	63.3%	84.9%	83.8%	52.6%	50%
Fc1ccc(-c2c3cccc(C(F)(F)F)c3nn2Cc2ccc(F)cc2Cl)cc1	95.4% and 91.2%	90.1%	97.2%	114%	94.2%	98%	114%	120%
COc1cc(C=O)ccc1OC(C)=O [Acetylvanillin]	99.2% and 99.9%	99.7%	104%	103%	104%	101%	98.4%	104%
N#Cc1ccc(Oc2ccc3c(c2)COB3O)cc1 [Crisaborole (AN2728)]	93.3% and 84%	90.8%	73.8%	72.9%	68.2%	77.7%	90%	79.3%
O=C1CCc2ccccc2O1 [Dihydrocoumarin]	95.7% and 98.2%	94.4%	94.5%	105%	105%	102%	93.6%	100%
Cc1ccc2nc(NC(=O)CSc3nc4c(c(=O)n3-c3ccccc3)SCC4)sc2c1	91.8% and 99.4%	89.8%	94%	98.9%	98.9%	93.3%	94.2%	104%
C[C@H](CCC(=O)O)[C@H]1CC[C@H]2[C@@H]3CC[C@@H]4C[C@H](O)CC[C@]4(C)[C@H]3CC[C@]12C [Lithocholic acid]	102% and 101%	101%	106%	113%	98.9%	104%	107%	112%
Nc1cccc(-c2cc3c(Oc4cccc(O)c4)ncnc3[nH]2)c1	28.4% and 39.8%	27.7%	84.4%	94.5%	37.8%	35.5%	53.4%	53.3%
CCc1nc(C(N)=O)c(Nc2ccc(N3CCC(N4CCN(C)CC4)CC3)c(OC)c2)nc1NC1CCOCC1 [Gilteritinib (ASP2215)]	89% and 85.7%	91.4%	40.9%	40.6%	4.58%	8.89%	14.3%	21.3%
CCN(CC)CC(=O)Nc1c(C)cccc1C [Lidocaine (Alphacaine)]	113% and 102%	111%	106%	108%	103%	105%	101%	106%
C=C[C@]1(C)C[C@@H](OC(=O)CS[C@@H]2C[C@H]3CC[C@@H](C2)N3C)[C@]2(C)[C@H](C)CC[C@]3(CCC(=O)[C@H]32)[C@@H](C)[C@@H]1O [Retapamulin]	81.2% and 79.9%	84%	85.6%	84.6%	87.6%	84.5%	75.8%	84%
CNCCc1ccccn1 [Betahistine]	102% and 100%	102%	100%	103%	101%	105%	102%	105%
COC(=O)c1cc(O)c(O)c(O)c1 [Methyl gallate]	103% and 104%	96.7%	89.7%	101%	90.6%	104%	96.9%	110%
O=C1CCN(c2ccccc2)N1 [Phenidone]	106% and 107%	103%	102%	105%	100%	105%	99.5%	111%
COC1C(O)C(O)C(O)C(O)C1O (stereo not drawn) [Sequoyitol]	102% and 107%	110%	110%	99.1%	105%	109%	99.7%	106%
CC[C@@](C)(Nc1ccnc(-c2c[nH]c3ncccc23)n1)C(=O)NCC(F)(F)F [Decernotinib (VX-509)]	98.6% and 99.9%	104%	95.1%	96.2%	88.8%	106%	85.1%	92.2%
